Screening results as filed in PubChem.
An excerpt weighted towards active compounds, which were near 5.7% of everything screened.
HT1080 IDH1KD tx – toxicity to HT-1080 IDH1 knockdown cells (counter line) | HT-1080 IDH1 knockdown viability, ATP luminescence, 48 h | Potency, µM (doses to about 46.1 µM), hits mostly cytotoxic | 360,000 compounds, 2% hits | AID 686971
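Knockdown cells (IDH1KD HT-1080) received compounds 2 h after plating at 750 cells/well and were kept 48 h at 37 °C in 5% FBS RPMI. A CellTiter-Glo luminescence read gave % activity for curve fitting.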
HT1080NT lethal – kills 2HG-producing HT-1080-NT fibrosarcoma cells; Potency, µM (titrated, usually from 46.1 µM), most hits filed as cytotoxic; 360,000 compounds, 1.6% hits; HT-1080-NT fibrosarcoma viability, CellTiter-Glo ATP luminescence, 48 h;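 note: NT is the 2HG producing partner of a matched IDH1 knockdown line; nearly all actives have a fitted effect of over 55% in size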
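Fibrosarcoma NT cells, 750 per well in 5% FBS RPMI, were exposed to compound for 48 hours. Viability: CellTiter-Glo luminescence.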
KB-3-1 cytotox – kills parental KB-3-1 adenocarcinoma cells | KB-3-1 viability, CellTiter-Glo ATP luminescence, 72 h | Potency, µM (series often up to 46.1 µM), most hits filed as cytotoxic | 400,000 compounds, 1.4% hits; note: nearly all actives have a fitted effect of over 60% in size
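Cytotoxicity in the drug-sensitive parental line KB-3-1 was scored as loss of CellTiter-Glo luminescence following 72 h incubation with compound. Values come from curve fitting of normalized concentration-response data.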
KB-V1 MDR tox – kills drug-selected multidrug resistant KB-V1 cells. KB-V1 MDR cells viability, CellTiter-Glo, 72 h. Potency, µM (highest dose often 46.1 µM), actives largely listed as cytotoxic. 400,000 compounds, 3.4% hits; note: nearly all actives have a fitted effect of over 60% in size
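KB-V1, DMEM (no phenol red) + 10% FBS; cpd pin-transferred, titration series; 72 h, 37 degrees C; CellTiter-Glo, luminescence. Data normalized, curve-fit.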
Large screens that a line does not name were inactive. Calls come from the whole dose curve; as a rule, active = well fitted curve in the direction sought with a large enough effect; inconclusive = small, poorly fitted or top-dose-only effect, or another doubt; inactive = no such curve, though single readings can be large; an effect the other way counts as inactive or inconclusive.

COc1ccc(CCn2c(=S)[nH]c3cc(C(=O)NCc4ccco4)ccc3c2=O)cc1OC	HT1080NT lethal inconclusive, KB-3-1 cytotox 16.4µM
C=CCn1c(SCC#N)nc2ccc(Cl)cc2c1=O	none (no result: HT1080 IDH1KD tx, HT1080NT lethal)
O=C(CBr)N1CCc2ccccc2C(c2ccccc2)C1 (stereo unspecified)	HT1080 IDH1KD tx 21µM, HT1080NT lethal 26µM
CCc1ccc(N2C(=O)CSC23C(=O)N(Cc2cccc(OC)c2)c2ccccc23)cc1 (stereo unspecified)	KB-3-1 cytotox inconclusive, KB-V1 MDR tox 10µM (no result: HT1080 IDH1KD tx, HT1080NT lethal)
COc1cc2c(cc1OC)C1=C(C#N)CCC(=O)N1CC2	KB-3-1 cytotox 16µM, KB-V1 MDR tox 4.6µM
COc1cc(C(=O)Nc2ccccc2NC(=O)c2cc(OC)c(OC)c(OC)c2)cc(OC)c1OC	none
CCOC(=O)CN1N=C(/C=C/c2ccc(OCC)cc2)CCC1=O	KB-V1 MDR tox inconclusive
COc1cccc(/C=C(/C(=O)OCC(N)=O)c2ccccc2)c1	KB-V1 MDR tox inconclusive
CCOC(=O)c1ccc(-n2cccc2/C=C2\NC(=O)NC2=O)cc1	KB-3-1 cytotox 5.8µM, KB-V1 MDR tox 7.31µM (no result: HT1080 IDH1KD tx, HT1080NT lethal)
CC1CCc2cc(F)ccc2N1C(=O)CSc1nnc2c(n1)[nH]c1ccc(F)cc12 (stereo unspecified)	KB-V1 MDR tox 20.6µM
COc1cccc(-c2nnc3n2N=C(C(C)(C)C)CS3)c1	HT1080 IDH1KD tx inconclusive, HT1080NT lethal inconclusive, KB-3-1 cytotox inconclusive, KB-V1 MDR tox 20.6µM
COc1ccc(-c2cc(C(F)(F)F)nc(-n3ccnc3C)n2)cc1	KB-3-1 cytotox inconclusive, KB-V1 MDR tox 21µM
COc1cc(C(=O)Nc2ccccn2)cc(OC)c1OC	none
CCc1ccccc1NC(=O)CN(c1ccccc1)S(=O)(=O)c1ccsc1C(=O)OC	none (no result: HT1080 IDH1KD tx, HT1080NT lethal)
Cc1ccc(C)c(CSc2nc3ccncc3n2CC(=O)Nc2ccc(N(C)C)cc2)c1	none (no result: HT1080 IDH1KD tx, HT1080NT lethal)
Cc1cc(C(=O)N/N=C/c2ccc3c(c2)OCO3)c(C)o1	HT1080 IDH1KD tx inconclusive, KB-V1 MDR tox inconclusive
COC1=CC(=O)OC(c2cccc(C#N)c2)C1 (stereo unspecified)	none
NS(=O)(=O)c1ccc(Sc2nc3ccccc3s2)c([N+](=O)[O-])c1	HT1080 IDH1KD tx 7.3µM, HT1080NT lethal inconclusive, KB-V1 MDR tox inconclusive
O=C(ONc1ccc(N=NC(=O)c2ccccc2O)cc1)c1ccccc1	HT1080 IDH1KD tx 1.8µM, HT1080NT lethal 2.3µM
N#Cc1cnn(-c2nc(SCc3ccccc3)nc3sc4c(c23)CCCC4)c1N	KB-V1 MDR tox 21µM
COc1cc(C(=O)N/N=C/c2ccccn2)cc(OC)c1OC	HT1080 IDH1KD tx inconclusive, HT1080NT lethal inconclusive, KB-3-1 cytotox 18µM, KB-V1 MDR tox inconclusive
COCCCNc1nc(SCc2ccccc2)nc2sc3c(c12)CCC3	none
COc1ccccc1-n1c(SCC(=O)c2ccc(O)cc2O)nc2cc([N+](=O)[O-])ccc21	HT1080 IDH1KD tx inconclusive, HT1080NT lethal inconclusive, KB-V1 MDR tox 16µM
CCc1ccccc1Nc1cc(C(=O)NCCCN(C)C2CCCCC2)c2ccccc2n1	none (no result: HT1080 IDH1KD tx, HT1080NT lethal)
O=C(CN1CCC(n2nnc3cc(F)ccc32)CC1)NC1CCCCC1	KB-V1 MDR tox 21µM
O=C(C[C@@H]1CC[C@@H]2[C@H](COC[C@H](O)CN2C(=O)Nc2ccc(F)cc2)O1)NCCc1ccncc1	none
O=C(c1ccco1)N1CCN(C(=O)c2cc3sccc3n2Cc2ccccc2)CC1	HT1080 IDH1KD tx inconclusive, KB-3-1 cytotox inconclusive, KB-V1 MDR tox 2.1µM
CCN(CC)CCN(C(=O)c1cc2ccccc2cc1OC)c1nc2ccc(F)cc2s1	HT1080 IDH1KD tx inconclusive, HT1080NT lethal 18µM
O=C(NC(=S)Nc1cccc(Cl)c1N1CCOCC1)c1cccs1	none
Cc1cc(C)c2c(c1)cc(C)c1nnc(SCC(=O)Nc3ccc(S(=O)(=O)N4CCCCC4)cc3)n12	KB-V1 MDR tox 18µM
COc1cccc(OC)c1OCCCCn1cnc2ccccc2c1=O	KB-V1 MDR tox inconclusive
Cc1c(N=Nc2c(-c3ccc([N+](=O)[O-])cc3)[nH]n(C(N)=S)c2=O)cccc1[N+](=O)[O-]	HT1080 IDH1KD tx inconclusive, HT1080NT lethal inconclusive, KB-3-1 cytotox 21µM, KB-V1 MDR tox 16µM
O=C(N/N=C/c1cn(-c2ccccc2)nc1-c1cccnc1)c1ccc(F)cc1	none
COc1ccc(NC(=O)c2nn(C)cc2[N+](=O)[O-])cc1	none
COC(=O)[C@@]1(Cc2ccc(F)cc2)[C@H]2c3cc(C(=O)N4CCCC4)n(CCF)c3C[C@H]2CN1C(=O)c1ccccc1	HT1080NT lethal inconclusive, KB-3-1 cytotox inconclusive, KB-V1 MDR tox inconclusive
Cc1sc2nc(CSCC(=O)Nc3ccccc3C#N)[nH]c(=O)c2c1C	KB-V1 MDR tox 21µM
Cc1sc2ncnc(N3CCC(C(=O)Nc4nc(-c5cccs5)cs4)CC3)c2c1C	KB-3-1 cytotox inconclusive, KB-V1 MDR tox 5.2µM
CCCCSc1nnc(CNC(=O)C23CC4CC(CC(C4)C2)C3)n1Cc1ccccc1	KB-3-1 cytotox inconclusive, KB-V1 MDR tox 2.59µM
CCn1nc(C)c(C(=O)Nc2cc(Oc3cc(C)cc(C)c3)cc([N+](=O)[O-])c2)c1C	HT1080 IDH1KD tx inconclusive, HT1080NT lethal inconclusive, KB-3-1 cytotox 18µM, KB-V1 MDR tox 3.3µM
Cn1cc2ccc(-c3ccc4ncnc(NCc5cccs5)c4c3)cc2n1	none (no result: HT1080 IDH1KD tx, HT1080NT lethal)
O=C(CC(SCc1ccco1)c1ccc(O)cc1)c1cccs1 (stereo unspecified)	KB-3-1 cytotox 21µM
CC(=O)Nc1ccc(SC[C@H](Cc2ccccc2)N2CC[C@@H](N)CCC2=O)cc1	none (no result: HT1080 IDH1KD tx, HT1080NT lethal)
CC1CCN(C(=O)Cn2ncc3c4ccccc4n(Cc4ccc(Cl)cc4)c3c2=O)CC1	none (no result: HT1080 IDH1KD tx, HT1080NT lethal)
CC(=O)c1c(C)[nH]c(C(=O)Nc2cccc(C(F)(F)F)c2)c1C	HT1080 IDH1KD tx inconclusive, HT1080NT lethal inconclusive, KB-3-1 cytotox inconclusive, KB-V1 MDR tox 13µM
COc1ccc(C2CC(c3ccccc3)=NN2C(=O)COC(=O)c2cccc(S(=O)(=O)N(C)C)c2)cc1 (stereo unspecified)	KB-V1 MDR tox 3.66µM
COc1ccc2cc(C(=O)NCc3ccc4c(c3)CCN4C(=O)c3ccc(F)cc3)[nH]c2c1	none (no result: HT1080 IDH1KD tx, HT1080NT lethal)
O=c1c2cc(Br)ccc2[nH]c(=S)n1Cc1ccccc1	none
C/C(Cn1nnc([N+](=O)[O-])n1)=N\NC(=O)c1ccccc1O	HT1080 IDH1KD tx inconclusive, HT1080NT lethal inconclusive
COc1ccccc1Cn1cc(C(=O)c2ccc(C)cc2)c(=O)c2cc3c(cc21)OCCO3	none (no result: HT1080 IDH1KD tx, HT1080NT lethal)
Cc1cccc(NC(=O)CN2CCN(C(=O)CNC(=O)c3ccc(-c4ccccc4)cc3)CC2)c1C	HT1080 IDH1KD tx 10µM, HT1080NT lethal inconclusive, KB-V1 MDR tox inconclusive
O=C(CN1c2ccccc2Sc2ccccc21)NNC(=S)Nc1ccc(Cl)cc1	HT1080 IDH1KD tx inconclusive, HT1080NT lethal inconclusive
COC(=O)[C@@]12C[C@@H](CC(=O)NCc3ccc(OC)c(OC)c3)C(=O)N(CCc3ccc(OC)c(OC)c3)C1=CCC(C)(C)C2	KB-V1 MDR tox inconclusive
Cc1cccc(/C=N/NC(=O)c2cc(-c3cccnc3)nc3c2c(C)nn3-c2ccccc2)c1	KB-V1 MDR tox 14.6µM
CC(/C=N/NC(=O)Cc1cccn1C)=C\c1ccccc1	KB-V1 MDR tox 16.4µM
